Several values for one entry are separate records, joined by “and”; a condition that tells them apart may be missing. Equal entries are not always repeated. Compounds without any hit were thinned out: in the full panel of roughly 79,000, 15% have a hit. Activity calls are given as the source filed them. Cut-off read from the data, not from the text of the source: active = growth inhibition above about 70%; inactive = the rest.
Key:
[1] = NCI Yeast Anticancer Drug Screen. Data for the rad50 strain (AID 155);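 note: 0% = growth of vehicle-only cultures of the same strain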; settings: S. cerevisiae rad50 strain growth inhibition; at 50.0 µM; stronger effect = higher value
Procedure, shortened: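 Readout: growth inhibition relative to vehicle-treated cultures. Compound exposure was carried out in a genetically defined yeast strain deficient in DNA damage repair.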

[2] = NCI Yeast Anticancer Drug Screen. Data for the mec2-1 strain (AID 157); settings: S. cerevisiae mec2-1 strain, at 50.0 µM, stronger effect = higher value
Procedure, shortened: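 Readout is yeast growth inhibition, normalised to vehicle-treated controls, in the mec2-1 strain exposed to compound.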

[3] = NCI Yeast Anticancer Drug Screen. Data for the sgs1 mgt1 strain (AID 161);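 note: 0% = growth of cultures given vehicle only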; settings: S. cerevisiae sgs1 mgt1 strain, at 50.0 µM, stronger effect = higher value
Procedure, shortened: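 This yeast growth screen uses a strain with defined DNA-repair lesions; compound-treated growth is compared with vehicle-treated growth.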

[4] = NCI Yeast Anticancer Drug Screen. Data for the cln2 rad14 strain (AID 165);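 note: 0% = growth equal to vehicle treated cultures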; settings: S. cerevisiae cln2 rad14 strain, at 50.0 µM, stronger effect = higher value
Procedure, shortened: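 Relative to vehicle controls, growth inhibition of compound-treated cln2 rad14 yeast was recorded.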

[5] = NCI Yeast Anticancer Drug Screen. Data for the bub3 strain (AID 167); settings: S. cerevisiae bub3 mutant strain, at 50.0 µM, stronger effect = higher value
Procedure, shortened: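 Readout: yeast growth inhibition, expressed relative to vehicle-only wells. The test organism is a mutant strain from a panel with lesions in DNA repair or checkpoint genes.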

[6] = NCI Yeast Anticancer Drug Screen. Data for the mlh1 rad18 strain (AID 175); settings: S. cerevisiae mlh1 rad18 strain growth inhibition; at 50.0 µM; stronger effect = higher value
Procedure, shortened: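 Test agents were incubated with a yeast strain of defined genotype (DNA damage repair defect). Inhibition of growth was derived by comparison with vehicle-exposed cultures.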

Measured: growth inhibition

O=[N+]([O-])c1ccc(NCS(=O)(=O)O)cc1
inactive: [1] 6.95% and -2% | [2] -14.3% and -7.9% | [3] -9.35% and 5.9% | [4] -12.2% and -15.8% | [5] 8.55% and -3.05% | [6] 5.7% and 17.8%

Cc1cc(=O)cc(C)o1
inactive: [1] -11.2% and 18.4% | [2] -12.8% and 5.6% | [3] -10.2% and -20.6% | [4] -2.45% and -47.6% | [5] 2.35% and -5.85% | [6] -8.55% and 0.05%

O=C(O)CCCCCCCCCCCCC1C=CCC1 (stereo not given)
inactive: [1] -11.2% and -0.55% | [2] -31.5% and -17.9% | [3] 5.95% and -4.1% | [4] -4.4% and 9.45% | [5] -22.8% and -16.8% | [6] -11.2% and -6.05%

Nc1ccc2ccc(O)cc2c1
inactive: [1] 24.8% and 29.8% | [2] -0.5% and 8.5% | [3] 24.9% and 16.8% | [4] 21.8% and -22.2% | [5] 13.6% and 25.8% | [6] 19% and 24.6%

O=C(O)c1cccc(S(=O)(=O)O)c1
inactive: [1] -22.6% and -9.2% | [2] -40.5% and -8.4% | [3] -1.2% and -9.2% | [4] -14.1% and 13% | [5] -2.05% and 0% | [6] 0.4% and 2.45%

O=C(CCl)NC(Cc1c[nH]c2ccccc12)C(=O)O (stereo not given)
inactive: [1] -7.95% and 9.8% | [2] -50.7% and -0.75% | [3] 1.1% and -0.95% | [4] 23.3% and 14.8% | [5] -10.2% and 8.7% | [6] 4.25% and -1.05%

COC1OC(COC(C)=O)C(OC(C)=O)C(OC(C)=O)C1NC(=O)N(CCCl)N=O (stereo not given)
inactive: [1] -0.5% and -15.6% | [2] -7.1% and -8.6% | [3] -1.2% and -13.6% | [4] 9.65% and 20.3% | [5] 7.95% and 16.2% | [6] -10.5% and -14%

CN(C)COC(=S)S
inactive: [1] -7.65% and 4.05% | [2] -14.4% and 3.65% | [3] -3.8% and -1.7% | [4] -30.9% and 3.55% | [5] 1.75% and -5.5% | [6] -3.9% and 2.1%

O=C1C2C3C=CC(C3)C2C(=O)N1O (stereo not given)
inactive: [1] 18.1% and 24.3% | [2] -7.6% and -8.3% | [3] 7.1% and 11.2% | [4] 10% and 10.6% | [5] 25.1% and 3.05% | [6] 11.4% and 18.5%

CN(C)CC1CCCC1=O (stereo not given)
inactive: [1] 7.15% and 1.25% | [2] -0.95% and -7.1% | [3] 5.8% and -22.7% | [4] 1.75% and 8.6% | [5] -0.75% and 8.25% | [6] 4.6% and 11.3%

O=C1NC2OC(CO)C(O)C(O)C2O1 (stereo not given)
inactive: [1] -44.6% and -35.5% | [2] -7.65% and -15.7% | [3] -51% and -63% | [4] -24.5% and -10.2% | [5] -61.6% and -22.9% | [6] -64.4% and -54.4%

Nc1c2c(nc3ccccc13)CCCC2 (tested in a mixture with another compound)
inactive: [1] -7.95% and -12.2% | [2] -20.4% and -22.8% | [3] -14.9% and -14% | [4] 9.6% and 9.4% | [5] -21.2% and -18.6% | [6] -11.7% and -0.1%

NC(C(=O)O)C(O)C(=O)O (stereo not given)
inactive: [1] -14% and 2.7% | [2] 5.85% and 8.65% | [3] 2.85% and -6.75% | [4] 10.4% and -5.6% | [5] -5.75% and 4.05% | [6] 0.55% and -7.3%

OCC1OCOC2C(CO)OCOC12 (stereo not given)
inactive: [1] -9.2% and -8.3% | [2] -21.4% and -3.75% | [3] -9.95% and 15.6% | [4] 0.65% and -36.2% | [5] -13.8% and -4.7% | [6] -4.7% and -3.1%

CCCCCCCc1ccc(OC2OC(COC(C)=O)C(OC(C)=O)C(OC(C)=O)C2OC(C)=O)cc1 (stereo not given)
inactive: [1] -7% and -26.1% | [2] -12.1% and 13.8% | [3] -30.4% and 1.4% | [4] -7.45% and 37.9% | [5] 5.55% and 9.7% | [6] -6% and 10.6%

NC(Cn1ccc(=O)c(O)c1)C(=O)O (stereo not given)
inactive: [1] 9.8% and -0.85% | [2] 18.6% and 5.7% | [3] 7.35% and 21.9% | [4] 13.2% and 6.8% | [5] 10.7% and 11.4% | [6] -90.2% and 4.3%

CCc1ccc(N)cc1
inactive: [1] -16.4% and -3.75% | [2] -16.6% and 4.3% | [3] -23.4% and -4.25% | [4] -5.55% and -28.5% | [5] -16.5% and -11.1% | [6] -16.7% and 4.35%

CC(C)(C)OC(=O)N1CCCC1C(=O)O (stereo not given)
inactive: [1] -2% and 4.9% | [2] -22.3% and 2.55% | [3] 3.05% and 3.8% | [4] 6.05% and -24.8% | [5] 11.6% and -5.25% | [6] 2.45% and 4.55%

CC(C)(SCc1ccccc1)C(N)C(=O)O (stereo not given)
inactive: [1] 8.05% and -6.85% | [2] 10.3% and -17% | [3] 1.65% and -33.1% | [4] 2.2% and -33.8% | [5] -3.45% and -31.3% | [6] 6.1% and -10.3%

CC(=O)N1CCN(C(C)=O)C2C1N(C(C)=O)CCN2C(C)=O (stereo not given)
inactive: [1] -11.7% and 11.8% | [2] -18.9% and -10.6% | [3] -24.6% and 11.8% | [4] -20.1% and 27% | [5] -19.6% and 19.8% | [6] -17.1% and 35.9%
